In PubChem BioAssay (NCATS):
Values without a mark were called inactive. Results filed as inconclusive are left out. Where a call stands in place of a potency, no number is given. Active and inactive are the calls of the source. Unless noted, calls come from the whole dose curve; as a rule, active = well fitted curve in the direction sought with a large enough effect; inconclusive = small, poorly fitted or top-dose-only effect, or another doubt; inactive = no such curve, though single readings can be large; an effect the other way counts as inactive or inconclusive.

Experiments:
[1] = qHTS for Inhibitors of Plasmodium falciparum (DD2) proliferation (AID 504314);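 note: parasite DNA measured by SYBR Green fluorescence after red cell lysis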
Procedure, shortened: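 Parasite proliferation measured as SYBR Green signal from Plasmodium DNA, mature erythrocytes lacking DNA. 72 h incubation, 37C; activity scaled between vehicle and 0.29 uM artemisinin, with correction from vehicle-only plates.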

[2] = qHTS for Inhibitors of Plasmodium falciparum (GB4) proliferation (AID 504315); note: nearly all actives have a fitted effect of over 50% in size
Procedure, shortened: (§1)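 Parasite growth measured as SYBR Green DNA fluorescence (ex 485, em 535 nm) after overnight lysis following 72 h culture at 37 °C, 0.3% parasitemia, 2.5% hematocrit. Values normalized against DMSO and 0.29 uM artemisinin controls, with plate-stack correction.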

[3] = qHTS for Inhibitors of Plasmodium falciparum (HB3) proliferation (AID 504318); note: nearly all actives have a fitted effect of over 60% in size
Procedure, shortened: as §1

[4] = qHTS for Inhibitors of Plasmodium falciparum (CP250) proliferation (AID 504320)
Procedure, shortened: as §1

[5] = molecular target: Atrial natriuretic peptide receptor 1 (Homo sapiens) (UniProt P16066); test: Natriuretic polypeptide receptor (hNpr1) antagonism - Pilot CMLD screen (AID 1347052; calls by dose curve;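 note: cGMP level read as GloSensor luciferase luminescence after agonist stimulation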; note: potency is the fitted concentration of half-maximal effect;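 for activity change, negative = inhibition: HEK293 cells with hNpr1 stimulated by hNppA peptide at 0.1 nM; series mostly up to about 9.2 µM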)
[6] = molecular target: Cytochrome P450 2C9 (Homo sapiens) (UniProt P11712); test: qHTS Assay for Inhibitors and Substrates of Cytochrome P450 2C9 (AID 883); note: potency is the fitted concentration of half-maximal effect; nearly all actives have a fitted effect of over 60% in size
Procedure, shortened: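 Turnover of Luciferin-H (100uM, KM) by 10nM human CYP2C9 was measured over 60 min at 37C with NADPH regeneration; inhibitors and some substrates reduce luminescence. Data normalized to sulphaphenazole 57uM.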

[7] = molecular target: Cytochrome P450 3A4 (Homo sapiens) (UniProt P08684); test: qHTS Assay for Inhibitors and Substrates of Cytochrome P450 3A4 (AID 884); note: potency is the fitted concentration of half-maximal effect; nearly all actives have a fitted effect of over 50% in size
Procedure, shortened: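 Luminescent readout of luciferin produced by CYP3A4 (20 nM) dealkylation of Luciferin-PPXE, 25 uM (its KM). NADPH-driven reaction ran 60 min at RT after 10 min compound preincubation; data scaled to 57 uM ketoconazole as 100% inhibition.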

[8] = molecular target: Cytochrome P450 3A4 (Homo sapiens) (UniProt P08684); test: qHTS Assay for Activators of Cytochrome P450 3A4 (AID 885); note: nearly all actives have a fitted effect of over 65% in size
Procedure, shortened: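 Human CYP3A4 dealkylates Luciferin-PPXE to luciferin, which luciferase detection converts to light. Substrate was at its KM (25uM), buffer 200mM KPO4, reaction 60 min at RT.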

[9] = molecular target: Cytochrome P450 2D6 (Homo sapiens) (UniProt P10635); test: qHTS Assay for Inhibitors and Substrates of Cytochrome P450 2D6 (AID 891);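 note: luciferin methyl ether substrate demethylated by CYP2D6 with NADPH regeneration; nearly all actives have a fitted effect of over 60% in size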
Procedure, shortened: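 Luminescent read-out of luciferin formed by 5 nM human CYP2D6 demethylating 30 uM Luciferin-ME EGE (Km level) over 60 min at room temperature after NADPH regeneration addition. Data normalized to full inhibition by 1.43 uM quinidine.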

[10] = molecular target: Cytochrome P450 2C19 (Homo sapiens) (UniProt P33261); test: qHTS Assay for Inhibitors and Substrates of Cytochrome P450 2C19 (AID 899); note: potency is the fitted concentration of half-maximal effect; nearly all actives have a fitted effect of over 60% in size
Procedure, shortened: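 Reactions contain 5nM enzyme, 10uM Luciferin-H EGE (KM) and 50mM KPO4; compound preincubates 10 min at 37C, NADPH regeneration starts turnover for 60 min. Luminescence after detection reagent gives activity.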

Chain of Atrial natriuretic peptide receptor 1 (Homo sapiens) (P16066 whole entry, looked up): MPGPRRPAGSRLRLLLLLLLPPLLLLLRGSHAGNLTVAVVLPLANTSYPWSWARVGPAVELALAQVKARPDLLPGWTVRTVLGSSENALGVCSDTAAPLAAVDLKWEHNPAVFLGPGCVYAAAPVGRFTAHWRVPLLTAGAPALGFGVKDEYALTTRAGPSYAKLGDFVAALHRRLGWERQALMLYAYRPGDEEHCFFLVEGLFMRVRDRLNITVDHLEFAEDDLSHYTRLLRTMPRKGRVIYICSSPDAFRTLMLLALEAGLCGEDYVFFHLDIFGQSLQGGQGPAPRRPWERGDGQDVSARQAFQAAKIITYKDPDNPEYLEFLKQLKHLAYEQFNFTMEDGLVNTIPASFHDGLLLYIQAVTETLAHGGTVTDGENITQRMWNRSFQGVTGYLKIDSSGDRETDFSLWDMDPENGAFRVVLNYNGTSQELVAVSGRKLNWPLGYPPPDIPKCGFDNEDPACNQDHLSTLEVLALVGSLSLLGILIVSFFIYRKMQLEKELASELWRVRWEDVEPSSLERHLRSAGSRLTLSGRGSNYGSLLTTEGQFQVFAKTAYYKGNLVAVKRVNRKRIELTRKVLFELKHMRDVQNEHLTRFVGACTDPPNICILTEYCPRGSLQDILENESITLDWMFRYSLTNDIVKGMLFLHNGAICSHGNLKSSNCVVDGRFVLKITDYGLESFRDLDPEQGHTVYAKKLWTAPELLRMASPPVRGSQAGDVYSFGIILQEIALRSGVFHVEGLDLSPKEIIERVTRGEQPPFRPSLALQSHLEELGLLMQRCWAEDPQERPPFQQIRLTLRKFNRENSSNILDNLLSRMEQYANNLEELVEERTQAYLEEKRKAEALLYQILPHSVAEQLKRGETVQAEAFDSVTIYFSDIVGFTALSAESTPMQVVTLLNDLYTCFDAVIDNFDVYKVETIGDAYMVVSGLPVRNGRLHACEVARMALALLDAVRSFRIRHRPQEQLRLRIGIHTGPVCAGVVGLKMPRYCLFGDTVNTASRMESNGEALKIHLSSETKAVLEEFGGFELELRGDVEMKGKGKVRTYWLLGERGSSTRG
Chain of Cytochrome P450 3A4 (Homo sapiens) (P08684 whole entry, looked up): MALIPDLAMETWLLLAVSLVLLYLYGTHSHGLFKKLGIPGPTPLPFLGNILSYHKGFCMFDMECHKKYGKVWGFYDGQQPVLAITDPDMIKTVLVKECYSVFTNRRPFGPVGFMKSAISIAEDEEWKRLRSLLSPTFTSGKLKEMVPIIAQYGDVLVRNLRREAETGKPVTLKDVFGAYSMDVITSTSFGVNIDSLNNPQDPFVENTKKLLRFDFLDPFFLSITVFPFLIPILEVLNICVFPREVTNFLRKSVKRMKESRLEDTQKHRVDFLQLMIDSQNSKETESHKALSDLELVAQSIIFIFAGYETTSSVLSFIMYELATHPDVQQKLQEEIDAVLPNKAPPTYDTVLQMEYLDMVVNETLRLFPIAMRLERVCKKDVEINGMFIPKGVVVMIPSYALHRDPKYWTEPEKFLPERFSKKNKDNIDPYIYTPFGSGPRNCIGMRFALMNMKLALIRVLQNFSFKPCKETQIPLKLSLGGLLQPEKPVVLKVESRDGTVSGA
Chain of Cytochrome P450 2C19 (Homo sapiens) (P33261 whole entry, looked up): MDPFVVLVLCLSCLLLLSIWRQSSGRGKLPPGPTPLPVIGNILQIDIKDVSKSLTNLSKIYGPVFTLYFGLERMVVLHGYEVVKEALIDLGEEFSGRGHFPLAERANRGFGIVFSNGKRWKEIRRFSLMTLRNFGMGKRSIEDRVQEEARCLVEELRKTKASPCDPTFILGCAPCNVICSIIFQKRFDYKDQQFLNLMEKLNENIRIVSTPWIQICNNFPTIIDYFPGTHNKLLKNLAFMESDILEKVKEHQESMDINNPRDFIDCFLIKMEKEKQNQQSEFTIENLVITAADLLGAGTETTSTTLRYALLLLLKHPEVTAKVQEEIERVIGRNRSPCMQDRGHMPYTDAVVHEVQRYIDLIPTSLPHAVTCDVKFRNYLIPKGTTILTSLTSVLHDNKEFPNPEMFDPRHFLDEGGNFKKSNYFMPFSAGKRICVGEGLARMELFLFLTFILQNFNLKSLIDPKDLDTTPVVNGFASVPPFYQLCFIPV
Chain of Cytochrome P450 2C9 (Homo sapiens) (P11712 whole entry, looked up): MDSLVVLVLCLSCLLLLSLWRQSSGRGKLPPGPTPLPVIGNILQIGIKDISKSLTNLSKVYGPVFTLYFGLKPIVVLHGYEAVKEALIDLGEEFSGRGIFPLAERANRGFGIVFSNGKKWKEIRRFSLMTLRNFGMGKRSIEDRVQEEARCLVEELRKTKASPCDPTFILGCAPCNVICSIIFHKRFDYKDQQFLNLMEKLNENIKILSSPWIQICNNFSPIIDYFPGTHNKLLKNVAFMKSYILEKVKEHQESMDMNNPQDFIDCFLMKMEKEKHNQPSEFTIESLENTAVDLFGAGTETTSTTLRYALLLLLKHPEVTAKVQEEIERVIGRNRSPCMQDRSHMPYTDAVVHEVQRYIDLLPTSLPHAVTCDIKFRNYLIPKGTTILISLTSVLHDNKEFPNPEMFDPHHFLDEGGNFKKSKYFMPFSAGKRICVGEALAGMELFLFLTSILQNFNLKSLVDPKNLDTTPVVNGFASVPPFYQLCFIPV
Chain of Cytochrome P450 2D6 (Homo sapiens) (P10635 whole entry, looked up): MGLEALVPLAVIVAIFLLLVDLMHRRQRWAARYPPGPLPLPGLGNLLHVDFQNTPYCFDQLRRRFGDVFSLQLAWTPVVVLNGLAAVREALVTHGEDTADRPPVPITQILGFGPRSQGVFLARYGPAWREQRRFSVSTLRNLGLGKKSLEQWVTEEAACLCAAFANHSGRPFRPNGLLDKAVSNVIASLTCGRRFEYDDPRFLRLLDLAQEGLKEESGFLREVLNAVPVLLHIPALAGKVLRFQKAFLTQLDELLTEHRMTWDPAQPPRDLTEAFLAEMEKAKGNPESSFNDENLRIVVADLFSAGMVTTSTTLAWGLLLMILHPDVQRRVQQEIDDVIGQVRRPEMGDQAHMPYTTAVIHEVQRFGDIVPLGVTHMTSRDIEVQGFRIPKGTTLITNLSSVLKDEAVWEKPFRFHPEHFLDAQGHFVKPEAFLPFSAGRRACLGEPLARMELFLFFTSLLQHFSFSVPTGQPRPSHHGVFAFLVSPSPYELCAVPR

| Structure (SMILES) | Potency [1] | Potency [2] | Potency [3] | Potency [4] | Potency [5] | Potency [6] | Potency [7] | activity change, positive = activation [8] | activity change, negative = inhibition [9] | Potency [10] |
| --- | --- | --- | --- | --- | --- | --- | --- | --- | --- | --- |
| O=P1(O)Oc2c(c(-c3ccccc3)cc3ccc4ccccc4c23)-c2c(-c3ccccc3)cc3ccc4ccccc4c3c2O1 | inactive | inactive | inactive | inactive | inactive | – | – | – | – | – |
| CC(C)OC(=O)[C@@H]1CC[C@H](C)[C@@H](CCC[C@@H]2CC=C[C@H](CC#N)O2)O1 | inactive | inactive | inactive | inactive | inactive | – | – | – | – | – |
| C=CCN1C(=O)[C@]2(OCCC=C[C@H]2C)c2ccccc21 | inactive | inactive | inactive | inactive | inactive | – | – | – | – | – |
| COC(=O)N[C@H](CC(C)=O)c1ccccc1 | inactive | inactive | inactive | inactive | inactive | – | – | – | – | – |
| CC#CCN1C(=O)N(C)C(c2ccccc2)C(C(=O)OC)=C1C (stereo not given) | inactive | inactive | inactive | inactive | inactive | – | – | – | – | – |
| COc1ccc(C=CNC(=O)Cc2ccc(OC)c(OC)c2)cc1 | inactive | inactive | inactive | inactive | inactive | – | – | – | – | – |
| COC(=O)N[C@@H](c1cccc(C)c1)[C@@H](C)[N+](=O)[O-] | inactive | inactive | inactive | inactive | inactive | – | – | – | – | – |
| COC(=O)C1=C(C(=O)OC)[C@@H]2N(C)c3ccccc3[C@@]23C[C@@H](C(=O)OC)N(C(=O)NCCBr)C3=N1 | inactive | inactive | inactive | inactive | inactive | – | – | – | – | – |
| COC(=O)N[C@H](C(C(=O)OC)=C(C)NCc1ccccc1)c1ccc(Cl)cc1 | inactive | inactive | inactive | inactive | inactive | – | – | – | – | – |
| CC(CCC#N)[N+](=O)[O-] (stereo not given) | inactive | inactive | inactive | inactive | 5.31 µM (active) | – | – | – | – | – |
| COCCN1C(=O)CC[C@@]23C1=NC(C(=O)OC)=C(C(=O)OC)[C@@H]2N(CC=C(C)C)c1ccccc13 | inactive | inactive | inactive | inactive | inactive | – | – | – | – | – |
| C=C(C(C)=O)C(O)c1ccc(C(F)(F)F)cc1 (stereo not given) | inactive | inactive | inactive | inactive | inactive | – | – | – | – | – |
| C=CCC(Nc1ccc(OC)cc1)(C(=O)OCC)c1ccccc1 (stereo not given) | inactive | inactive | inactive | inactive | inactive | – | – | – | – | – |
| COCCN1C(=NCC(C)C)NC(c2ccccc2)C(C(=O)OC)=C1C (stereo not given) | inactive | inactive | inactive | inactive | inactive | – | – | – | – | – |
| COC(=O)CCCC1=CC2=C(c3ccccc3)C(=O)C(C)(OC(=O)C3CCCC3)C(=O)C2=CN1CCN1CCOCC1 (stereo not given) | inactive | inactive | inactive | inactive | inactive | – | – | – | – | – |
| CC(=O)C1=C(C)N(CCC=Cc2ccccc2)C(=O)NC1c1ccccc1 (stereo not given) | inactive | inactive | inactive | inactive | inactive | – | – | – | – | – |
| CCCC[C@]12Cc3cc(C#N)ccc3[C@H](O1)c1c(c3ccccc3oc1=O)O2 | inactive | inactive | inactive | inactive | inactive | – | – | – | – | – |
| CC(=O)C1=C(C)N(Cc2ccco2)C(=O)NC1c1ccccc1 (stereo not given) | inactive | inactive | inactive | inactive | inactive | – | – | – | – | – |
| CCC12C=C(C=Cc3ccccc3)C(CC)(C1)C(c1ccccc1)CC2=O (stereo not given) | inactive | inactive | inactive | inactive | inactive | – | – | – | – | – |
| O=c1n(-c2ccccc2)c(=O)n2n1CC[C@@H]1C(=NOC[C@@H](O)COCc3ccco3)[C@H]3O[C@H]3[C@@H](O)[C@H]12 | inactive | inactive | inactive | inactive | inactive | – | – | – | – | – |
| CCOC(=O)C1=CN(CCCc2cn(Cc3ccccc3)nn2)C(=O)NC1c1ccccc1 (stereo not given) | inactive | inactive | inactive | inactive | inactive | – | – | – | – | – |
| CCN1C(=O)N[C@@H](c2ccccc2)[C@@H](C(=O)OC)[C@H]1C | inactive | inactive | inactive | inactive | inactive | – | – | – | – | – |
| COCC=CC1=CC2=CC(=O)C(C)(OC(=O)c3cnc4ccccc4n3)C(=O)C2=CN1CC(C)C (stereo not given) | inactive | inactive | inactive | inactive | inactive | – | – | – | – | – |
| CCCCCCC#C[C@@H]1C=C[C@H](OC(=O)OCC)[C@@H](COC(=O)OCC)O1 | inactive | inactive | inactive | inactive | inactive | – | – | – | – | – |
| N#CCCN(CC#Cc1ccccc1)OCc1ccccc1 | inactive | inactive | inactive | inactive | inactive | 3.16 µM (active) | 0.199 µM (active) | -80.9% [at 11.4 µM] | -16.6% [at 11.4 µM] | 0.316 µM (active) |
| COc1cccc([C@H]2Oc3ccc(OC)cc3C(=NOC[C@@H](C)[C@H](OCc3ccccc3)C(C)C)[C@H]2O)c1 | inactive | inactive | inactive | inactive | inactive | – | – | – | – | – |
